Results taken from PubChem BioAssay (NCI).
The panel holds about 79,000 compounds, 15% with a hit somewhere; the sample as a whole holds those more often. The source made the active and inactive calls. No stated cut-off is given here; in the data, active means growth inhibition above about 70%; inactive means the rest.

Legend:
[1] = NCI Yeast Anticancer Drug Screen. Data for the rad52 strain (AID 147);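 further: 0% = growth of vehicle-treated control cultures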; conditions: S. cerevisiae rad52 mutant growth inhibition, hits give high values
In short: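 Screen used a yeast mutant impaired in DNA repair. After compound exposure, growth was measured. Values reflect inhibition compared with vehicle-treated cells.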

[2] = NCI Yeast Anticancer Drug Screen. Data for the wt1 strain (AID 149);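 further: 0% = growth of vehicle-treated wt1 cultures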; conditions: S. cerevisiae wt1 strain (SPY 50644) growth inhibition, hits give high values
In short: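 wt1 strain grown with compound or vehicle; inhibition taken from the growth difference.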

[3] = NCI Yeast Anticancer Drug Screen. Data for the rad50EPP+ strain (AID 151);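 further: 0% = growth of vehicle-treated control cultures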; conditions: S. cerevisiae rad50 mutant strain, hits give high values
In short: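 Exposing the rad50EPP+ strain to each compound, growth was compared with vehicle-only cultures to give inhibition.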

[4] = NCI Yeast Anticancer Drug Screen. Data for the mgt1 strain (AID 153); conditions: S. cerevisiae mgt1 mutant growth inhibition, hits give high values
In short: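 Genetically defined yeast (mgt1) treated with compound; inhibition of growth expressed against vehicle-treated controls.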

[5] = NCI Yeast Anticancer Drug Screen. Data for the rad50 strain (AID 155);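 further: 0% = growth of vehicle-only cultures of the same strain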; conditions: S. cerevisiae rad50 strain growth inhibition, hits give high values
In short: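 DNA repair mutant yeast, compound exposure, growth read-out; inhibition is taken relative to vehicle.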

[6] = NCI Yeast Anticancer Drug Screen. Data for the mec2-1 strain (AID 157); conditions: S. cerevisiae mec2-1 strain, hits give high values
In short: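 Readout is yeast growth inhibition, normalised to vehicle-treated controls, in the mec2-1 strain exposed to compound.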

[7] = NCI Yeast Anticancer Drug Screen. Data for the rad14 strain (AID 159);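 further: 0% = growth of vehicle-treated control cultures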; conditions: S. cerevisiae rad14 strain growth inhibition, hits give high values
In short: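 DNA repair-defective yeast, compound-exposed; % growth inhibition derived by comparison with vehicle-treated controls.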

[8] = NCI Yeast Anticancer Drug Screen. Data for the sgs1 mgt1 strain (AID 161);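 further: 0% = growth of cultures given vehicle only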; conditions: S. cerevisiae sgs1 mgt1 strain, hits give high values
In short: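 Growth of a repair-deficient yeast mutant was monitored after compound treatment and expressed as inhibition relative to vehicle-treated cultures.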

[9] = NCI Yeast Anticancer Drug Screen. Data for the CLN2oe strain (AID 163);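 further: 0% = growth of vehicle-only control cultures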; conditions: S. cerevisiae CLN2oe strain, hits give high values
In short: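 Values reflect how much compound exposure reduced yeast growth, referenced to vehicle-exposed cells. Assay organism is a strain with a defined genetic change affecting cell-cycle control.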

[10] = NCI Yeast Anticancer Drug Screen. Data for the cln2 rad14 strain (AID 165);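 further: 0% = growth equal to vehicle treated cultures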; conditions: S. cerevisiae cln2 rad14 strain, hits give high values
In short: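 Relative to vehicle controls, growth inhibition of compound-treated cln2 rad14 yeast was recorded.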

[11] = NCI Yeast Anticancer Drug Screen. Data for the bub3 strain (AID 167); conditions: S. cerevisiae bub3 mutant strain, hits give high values
In short: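 In this screen, a yeast mutant lacking normal mitotic checkpoint function is challenged with compound. Relative growth versus vehicle gives the inhibition value.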

[12] = NCI Yeast Anticancer Drug Screen. Data for the wt2 strain (AID 169);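 further: 0% = growth of vehicle-treated yeast cultures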; conditions: S. cerevisiae wt2 strain growth inhibition, hits give high values
In short: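 Values express reduction in yeast growth under compound treatment, referenced to vehicle-treated cells.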

[13] = NCI Yeast Anticancer Drug Screen. Data for the mlh1 strain (AID 171);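 further: 0% = growth of vehicle-treated control cultures of the same strain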; conditions: S. cerevisiae mlh1 strain growth inhibition, hits give high values
In short: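 Steps: expose the defined-mutant yeast strain to compound; expose a parallel culture to vehicle; measure growth; express compound effect as inhibition relative to the vehicle culture.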

[14] = NCI Yeast Anticancer Drug Screen. Data for the sgs1 strain (AID 173);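 further: 0% = growth of vehicle-only control cultures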; conditions: S. cerevisiae sgs1 mutant, hits give high values
In short: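 Treat defined-mutant yeast with compound; measure growth; calculate inhibition relative to vehicle-treated cells.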

[15] = NCI Yeast Anticancer Drug Screen. Data for the mlh1 rad18 strain (AID 175); conditions: S. cerevisiae mlh1 rad18 strain growth inhibition, hits give high values
In short: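 Test agents were incubated with a yeast strain of defined genotype (DNA damage repair defect). Inhibition of growth was derived by comparison with vehicle-exposed cultures.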

[16] = NCI Yeast Anticancer Drug Screen. Data for the rad18 strain (AID 177); conditions: S. cerevisiae rad18 mutant growth inhibition, hits give high values
In short: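 A genetically defined yeast mutant impaired in DNA damage repair was treated with test compounds, then its growth was measured against cultures receiving vehicle alone.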

[17] = at 5.0 µM (retest, dose inferred, filed as 0.5)
[18] = at 50.0 µM (retest, dose inferred, filed as 5.0)

Measured: growth inhibition

CNC(=O)ON(C(C)=O)C(=O)NC
active: [8]; [18] 100% | [8]; at 50.0 µM 87.7% | [10]; [18] 99% | [10]; at 50.0 µM 86.2% | [11]; [18] 100%
inactive: [1]; at 1.2 µM -27% | [1]; at 3.7 µM -14% | [1]; at 11.0 µM -22% | [1]; at 33.0 µM -38% | [1]; at 100.0 µM -24% | [2]; at 1.2 µM -60% | [2]; at 3.7 µM -52% | [2]; at 11.0 µM -58% | [2]; at 33.0 µM -65% | [2]; at 100.0 µM -60% | [3]; at 1.2 µM -19% | [3]; at 3.7 µM -15% | [3]; at 11.0 µM -15% | [3]; at 33.0 µM -6% | [3]; at 100.0 µM 42% | [4]; at 1.2 µM -9% | [4]; at 3.7 µM 0% | [4]; at 11.0 µM 0% | [4]; at 33.0 µM 8% | [4]; at 100.0 µM 12% | [5]; at 1.2 µM -17% | [5]; at 3.7 µM -40% | [5]; [17] 13% | [5]; at 11.0 µM -20% | [5]; at 33.0 µM -17% | [5]; [18] 26% | [5]; at 100.0 µM -4% | [6]; at 1.2 µM -9% | [6]; at 3.7 µM -4% | [6]; [17] 2% | [6]; at 11.0 µM 5% | [6]; at 33.0 µM 4% | [6]; [18] 31% | [6]; at 100.0 µM -9% | [7]; at 1.2 µM -47% | [7]; at 3.7 µM -35% | [7]; at 11.0 µM -48% | [7]; at 33.0 µM -47% | [7]; at 100.0 µM -47% | [8]; [17] 62% | [9]; at 1.2 µM -30% | [9]; at 3.7 µM 2% | [9]; at 11.0 µM 19% | [9]; at 33.0 µM 14% | [9]; at 100.0 µM 11% | [10]; [17] 35% | [11]; at 1.2 µM 3% | [11]; at 3.7 µM 4% | [11]; [17] 31% | [11]; at 11.0 µM 23% | [11]; at 33.0 µM 35% | [11]; at 50.0 µM 52% | [11]; at 100.0 µM 60% | [12]; at 1.2 µM -24% | [12]; at 3.7 µM -20% | [12]; at 11.0 µM -22% | [12]; at 33.0 µM -42% | [12]; at 100.0 µM -10% | [13]; at 1.2 µM -43% | [13]; at 3.7 µM -27% | [13]; at 11.0 µM -11% | [13]; at 33.0 µM 4% | [13]; at 100.0 µM -9% | [14]; at 1.2 µM -26% | [14]; at 3.7 µM -49% | [14]; at 11.0 µM -13% | [14]; at 33.0 µM -15% | [14]; at 100.0 µM -19% | [15]; [17] 12% | [15]; [18] 22% | [16]; at 1.2 µM -6% | [16]; at 3.7 µM -24% | [16]; at 11.0 µM -21% | [16]; at 33.0 µM 0% | [16]; at 100.0 µM 24%

CC[C@](O)(C(=O)O)c1cc2n(c(=O)c1CO)Cc1cc3ccccc3nc1-2
inactive: [2]; at 1.2 µM 0% | [2]; at 3.7 µM 10% | [2]; at 11.0 µM 67% | [4]; at 1.2 µM -1% | [4]; at 3.7 µM 7% | [4]; at 11.0 µM 67% | [6]; at 1.2 µM 14% | [9]; at 1.2 µM -7% | [9]; at 3.7 µM 36% | [10]; [17] 66% | [11]; at 1.2 µM -16% | [11]; at 3.7 µM -3% | [11]; [17] 58% | [11]; at 11.0 µM 67% | [12]; at 1.2 µM -3% | [12]; at 3.7 µM 13% | [13]; at 1.2 µM 3% | [13]; at 3.7 µM 21% | [14]; at 1.2 µM 17% | [14]; at 3.7 µM 64% | [16]; at 1.2 µM 4% | [16]; at 3.7 µM 29%
active: [1]; at 1.2 µM 92% | [1]; at 3.7 µM 94% | [1]; at 11.0 µM 95% | [1]; at 33.0 µM 96% | [1]; at 100.0 µM 96% | [2]; at 33.0 µM 92% | [2]; at 100.0 µM 94% | [3]; at 1.2 µM 80% | [3]; at 3.7 µM 93% | [3]; at 11.0 µM 96% | [3]; at 33.0 µM 97% | [3]; at 100.0 µM 98% | [4]; at 33.0 µM 80% | [4]; at 100.0 µM 95% | [5]; at 1.2 µM 95% | [5]; at 3.7 µM 97% | [5]; [17] 97% | [5]; at 11.0 µM 97% | [5]; at 33.0 µM 97% | [5]; [18] 98% | [5]; at 50.0 µM 98.3% | [5]; at 100.0 µM 97% | [6]; at 3.7 µM 82% | [6]; [17] 95% | [6]; at 11.0 µM 94% | [6]; at 33.0 µM 95% | [6]; [18] 98% | [6]; at 50.0 µM 97% | [6]; at 100.0 µM 96% | [8]; [17] 88% | [8]; [18] 97% | [8]; at 50.0 µM 97.2% | [9]; at 11.0 µM 88% | [9]; at 33.0 µM 93% | [9]; at 100.0 µM 96% | [10]; [18] 96% | [10]; at 50.0 µM 87.8% | [11]; at 33.0 µM 91% | [11]; [18] 97% | [11]; at 50.0 µM 96.8% | [11]; at 100.0 µM 95% | [12]; at 11.0 µM 81% | [12]; at 33.0 µM 95% | [12]; at 100.0 µM 94% | [13]; at 11.0 µM 81% | [13]; at 33.0 µM 94% | [13]; at 100.0 µM 97% | [14]; at 11.0 µM 92% | [14]; at 33.0 µM 95% | [14]; at 100.0 µM 97% | [15]; [17] 83% | [15]; [18] 97% | [15]; at 50.0 µM 96.5% | [16]; at 11.0 µM 82% | [16]; at 33.0 µM 93% | [16]; at 100.0 µM 96%

Nc1nc(-c2ccccc2)c(-c2ccccc2)[se]1
active: [8]; at 50.0 µM 86.2%
inactive: [1]; at 1.2 µM 3% | [1]; at 3.7 µM 3% | [1]; at 11.0 µM 0% | [1]; at 33.0 µM 12% | [1]; at 100.0 µM 28% | [2]; at 1.2 µM -2% | [2]; at 3.7 µM -1% | [2]; at 11.0 µM -1% | [2]; at 33.0 µM -2% | [2]; at 100.0 µM 3% | [4]; at 1.2 µM -3% | [4]; at 3.7 µM 1% | [4]; at 11.0 µM 0% | [4]; at 33.0 µM 2% | [4]; at 100.0 µM 12% | [5]; at 1.2 µM 7% | [5]; at 3.7 µM 4% | [5]; [17] 7% | [5]; at 11.0 µM 5% | [5]; at 33.0 µM 16% | [5]; [18] 10% | [5]; at 50.0 µM 51.1% | [5]; at 100.0 µM 32% | [6]; at 1.2 µM -1% | [6]; at 3.7 µM 1% | [6]; [17] 11% | [6]; at 11.0 µM 0% | [6]; at 33.0 µM 3% | [6]; [18] 10% | [6]; at 50.0 µM 22.9% | [6]; at 100.0 µM 7% | [7]; at 1.2 µM 5% | [7]; at 3.7 µM 3% | [7]; at 11.0 µM 4% | [7]; at 33.0 µM 13% | [7]; at 100.0 µM 28% | [8]; [17] 10% | [8]; [18] 23% | [9]; at 1.2 µM 3% | [9]; at 3.7 µM -1% | [9]; at 11.0 µM 3% | [9]; at 33.0 µM 8% | [9]; at 100.0 µM 15% | [10]; [17] 11% | [10]; [18] 2% | [10]; at 50.0 µM -11.8% | [11]; at 1.2 µM -2% | [11]; at 3.7 µM -2% | [11]; [17] 3% | [11]; at 11.0 µM -3% | [11]; at 33.0 µM 3% | [11]; [18] 1% | [11]; at 50.0 µM 41.3% | [11]; at 100.0 µM 5% | [12]; at 1.2 µM -10% | [12]; at 3.7 µM -9% | [12]; at 11.0 µM -14% | [12]; at 33.0 µM -9% | [12]; at 100.0 µM -10%
